# PubChem BioAssay AID1851 (National Center for Advancing Translational Sciences (NCATS), 2009)
# Values joined by “and” are separate entries in the source; they are usually repeats but may differ in a detail not shown here. Equal values may be shown once. Hit rate of the full screen: of about 16,000 compounds, about 5,700 (36%) were called active. Inconclusive results (about 24%) are left out. This is one part of the list. Values without a mark were called inactive. Calls follow the shape of the dose curve; as a rule, active = well fitted curve in the direction sought with a large enough effect; inconclusive = small, poorly fitted or top-dose-only effect, or effect the other way; inactive = no such curve, though single readings can be large or run the other way.
# Target: Cytochrome P450 1A2 (Homo sapiens) (UniProt P05177)
# Sequence (P05177 whole entry, looked up): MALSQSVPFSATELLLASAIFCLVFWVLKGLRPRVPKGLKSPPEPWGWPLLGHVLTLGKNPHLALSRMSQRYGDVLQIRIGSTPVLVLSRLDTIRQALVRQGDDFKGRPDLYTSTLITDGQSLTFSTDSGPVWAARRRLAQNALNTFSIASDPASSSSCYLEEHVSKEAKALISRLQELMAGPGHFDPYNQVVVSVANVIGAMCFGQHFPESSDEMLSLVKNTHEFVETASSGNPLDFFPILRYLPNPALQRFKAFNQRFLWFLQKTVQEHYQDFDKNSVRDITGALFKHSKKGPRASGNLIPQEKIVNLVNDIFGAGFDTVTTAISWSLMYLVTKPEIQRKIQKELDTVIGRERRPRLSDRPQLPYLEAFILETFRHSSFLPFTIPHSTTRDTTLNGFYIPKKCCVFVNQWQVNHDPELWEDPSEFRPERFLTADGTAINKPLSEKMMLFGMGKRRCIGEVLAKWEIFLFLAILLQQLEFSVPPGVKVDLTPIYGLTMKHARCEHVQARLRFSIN
# Assay: Cytochrome panel assay with activity outcomes
# Settings: recombinant CYP, pro-luciferin dealkylation, luminescence, p450-cyp1a2; series mostly up to 57.1 µM
# % is scaled to controls: 0 for no effect and ±100 for the full control effect.
SMILES,AC50,"activity, negative = inhibition"
CCN(CC)CCOC(=O)[C@@H](c1ccccc1)C1CCCCC1,1.26 µM (active),–
CC[C@H](CO)NCCN[C@@H](CC)CO,inactive,–
O=C1CCCC=C1[C@@H](O)COCc1ccccc1,–,-6.11% [at 11.4 µM]
c1ccc2cc(C3=NCCN3)ncc2c1,0.501 µM (active),–
CCC(=O)NC(=S)N1CCN(c2ccc([N+](=O)[O-])cc2Cl)CC1,12.6 µM (active),–
O=C(O)Cn1ccnc1[N+](=O)[O-],–,-3.98% [at 11.4 µM]
O=c1c(-c2ccccc2)nc2cncnc2n1-c1ccccc1,5.01 µM (active),–
COc1cc([N+](=O)[O-])ccc1NC(=O)CCCOc1cccc(C)c1,7.94 µM (active),–
CC1(C)C(=O)N(CCN2CCC(C(=O)c3ccc(F)cc3)CC2)c2ccccc21,inactive,–
CCCn1nc(NC(=O)CC(C)C)c2cc3ccccc3nc21,1.58 µM (active),–
Cc1ccc(S(=O)(=O)c2cc(C#N)c(=O)[nH]c2N)cc1,inactive,–
NC[C@H](O)C1CCCCCCC1,inactive,–
COc1cc(COc2cc(N)c(Cl)cc2C(=O)CCC2CCN(CCNS(C)(=O)=O)CC2)cc(OC)c1,inactive,–
CC1(CCC(=O)OC2CCCCC2)OCCO1,–,-7.12% [at 11.4 µM]
Cc1noc(C)c1C(=O)N1CCC2(CCCN(Cc3ccccc3)C2)CC1,inactive,–
CCCCC(=O)OCc1cn(-c2ccc(Cl)cc2)nn1,0.447 µM (active),–
O=C1c2ccccc2C(=O)N1CC(=O)N1c2ccccc2CCc2ccccc21,inactive,–
O=S(=O)(c1ccccc1)N1CCC2(CC1)CN(c1ncccn1)C2,inactive,–
CCOC(=O)CCc1c(C)nc2ncnn2c1C,inactive,–
CC(C)(C)C(=O)N1CCc2cc(-c3csc(N)n3)ccc21,7.08 µM (active),–
CCOc1cc(CN2CCN(c3ccc(C(C)=O)cc3)CC2)ccc1OC,inactive,–

SMILES,AC50,"activity, negative = inhibition"
CCCCCCCCn1cc(C(C)=O)c(=O)[nH]c1=O,15.8 µM (active),–
CCN1C(=O)[C@H]2[C@H]3[C@H](O)[C@H](O)C/C(=N/O[C@@H]4O[C@@H](COC(C)=O)[C@@H](OC(C)=O)[C@@H](OC(C)=O)[C@H]4OC(C)=O)[C@H]3CC[C@@H]2C1=O,–,-5.44% [at 11.4 µM]
CCN(CC)c1ccc2c(Cl)cc(=O)oc2c1,0.891 µM (active),–
CC(=O)NCCNc1nc(-c2ccc(C(=O)N(C)C)cc2)nc2ccccc12,inactive,–
O=c1cnc2cnc(Nc3ccccc3)nc2n1C1CC1,0.631 µM (active),–
CS(=O)c1ccc(-c2nc(-c3ccc(F)cc3)c(-c3ccncc3)[nH]2)cc1 (stereo unspecified),0.631 µM (active),–
CCC1CCc2c(c3ccccc3[nH]c2=O)O1 (stereo unspecified),0.562 µM (active),–
CCc1c(O)nc2sc3ccccc3n2c1=O,15.8 µM (active),–
CC(C)=NO[C@@H](C)c1cc(-c2c(C)cc(C)cc2C)no1,–,-3.7% [at 11.4 µM]
Cc1ccc(C(=O)NNC(=O)CSc2nnc(-c3ccncc3)n2-c2ccc(C)cc2)cc1,inactive,–
CS(=O)(=O)N1CCC2(CC1)CN(Cc1cc(C(F)(F)F)cc(C(F)(F)F)c1)C2,inactive,–
COc1ccc(-c2ccc(=O)n(CC(=O)Nc3nnc(C(C)C)s3)n2)cc1OC,inactive,–
CCOc1ccc(N(C(C)C(=O)NC(C)CC)S(C)(=O)=O)cc1 (stereo unspecified),inactive,–
CC(=O)c1ccc(NC(=O)C2(c3ccccc3)CCOCC2)cc1,inactive,–
Cc1cc(N2CCOCC2)nc(SCc2ccc(Cl)cc2Cl)n1,2.51 µM (active),–
O=c1cc(N2CCOCC2)oc2c(-c3ccccc3)cccc12,1.58 µM (active) and 200 nM (active),–
CCN(CC)C(=O)C1CC(=O)N(c2ccc(OC)cc2)C1c1ccc(OC)cc1 (stereo unspecified),inactive,–
CCC(Sc1nc(C)cc(=O)[nH]1)C(=O)Nc1nc2c(s1)CCCC2 (stereo unspecified),12.6 µM (active),–
CN1CC[C@@]2(CCCN(C(=O)c3cccn3C)C2)C1,inactive,–
O=C(O)CCC(=O)N1CCOc2ccc(Cl)cc21,inactive,–
Cn1nc(C(F)(F)F)c(/C=N/OCc2c(Cl)cccc2Cl)c1Cl,1.26 µM (active),–

SMILES,AC50,"activity, negative = inhibition"
CCOC(=O)Cc1c(C)nc2c(C#N)c[nH]n2c1=O,inactive,–
CC1(C)CCC(NC(=O)[C@H](N)CCC(=O)O)CC1,inactive,–
O=C(CCc1ccccc1)Nc1nncs1,10 µM (active),–
COc1[nH]c2ccc(F)cc2c1C(=O)OCC1CCN(CCNS(C)(=O)=O)CC1,inactive,–
O=C(c1ccccc1)c1c[nH]c(C(=O)NCc2cccnc2)c1,3.55 µM (active),–
Cc1ccc(S(N)(=O)=O)cc1NC(=O)/C=C/c1cccs1,12.6 µM (active),–
CCCc1cc(=O)oc2cc(OCc3nn[nH]n3)ccc12,12.6 µM (active),–
COc1ccc(CSC2=C(C#N)C(=O)NC3(CCCCC3)S2)cc1,–,-5.77% [at 2.29 µM]
CCc1nc2cc(CC(=O)O)ccc2o1,inactive,–
COc1cc(/C=N/NC(=O)c2cccnc2)ccc1OC(=O)c1ccco1,12.6 µM (active),–
CN(C)/C=N/c1ncc(C(=O)c2ccc3ccccc3c2)s1,2.51 µM (active),–
CC(=O)N1CCC2(CC1)CCN(c1ccncc1)CC2,inactive,–
Cc1noc(C)c1-c1nccc(Nc2ccc(F)cc2)n1,0.398 µM (active),–
O=c1c(-c2ccccc2)nc2cnc(N3CCOCC3)nc2n1C1CC1,3.16 µM (active),–
C[C@H]1CC[C@H]2C(=O)N[C@H](Cc3ccccc3)C(=O)N2[C@@H]1c1ccccc1,–,-2.57% [at 11.4 µM]
C[C@H]1NC(=O)NC1=O,inactive,–
CCOC(=O)CNc1c(-c2ccccc2)nc2ccc(Cl)cn12,1.58 µM (active),–
CC(CCN)(CCN)[N+](=O)[O-],–,-10.4% [at 11.4 µM]
COc1ccc2[nH]cc(CCNc3ncncc3-c3ccccc3C)c2c1,0.631 µM (active),–
